# PubChem BioAssay AID488847 (NMMLSC, 2010)
# The whole screen tested about 330,000 compounds, of which about 1,900 (0.58%) were called active. The entries come from a sample that favours actives as a whole. A number with no mark means an inactive call.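 The calls were made as follows: active = inhibition of aptamer binding above 40%, roughly 3 SD of noise, on plates passing a quality check; inactive = the rest.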
# Molecular target: Beta-adrenergic receptor kinase 1 (Homo sapiens) (UniProt P25098)
# Sequence (P25098 whole entry, looked up): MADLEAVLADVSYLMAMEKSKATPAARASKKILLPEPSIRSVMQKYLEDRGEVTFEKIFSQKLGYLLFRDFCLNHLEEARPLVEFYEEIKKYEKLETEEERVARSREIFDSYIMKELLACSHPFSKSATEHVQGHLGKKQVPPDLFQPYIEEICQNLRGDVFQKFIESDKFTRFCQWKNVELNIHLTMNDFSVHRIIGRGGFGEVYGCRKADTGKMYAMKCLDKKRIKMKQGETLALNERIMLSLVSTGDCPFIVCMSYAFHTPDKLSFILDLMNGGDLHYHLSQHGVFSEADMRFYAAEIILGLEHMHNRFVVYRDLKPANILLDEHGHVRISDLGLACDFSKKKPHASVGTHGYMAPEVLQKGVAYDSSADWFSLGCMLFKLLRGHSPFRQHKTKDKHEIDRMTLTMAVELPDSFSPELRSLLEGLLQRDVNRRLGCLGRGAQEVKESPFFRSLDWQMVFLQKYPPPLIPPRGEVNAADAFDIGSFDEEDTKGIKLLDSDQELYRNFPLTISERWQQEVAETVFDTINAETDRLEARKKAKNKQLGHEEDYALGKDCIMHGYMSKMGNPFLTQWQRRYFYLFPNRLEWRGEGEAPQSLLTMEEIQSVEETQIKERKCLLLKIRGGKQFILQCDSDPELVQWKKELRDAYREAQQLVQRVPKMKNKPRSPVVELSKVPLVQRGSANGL
# Assay: compounds blocking aptamer binding on GRK2 – biochemical, human GRK2, bead flow cytometry, HTS, primary screen (AID 488847);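 also: median bead fluorescence of bound FAM aptamer so fluorescent compounds give negative values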
# Settings: FAM-aptamer displacement from GRK2, at 10 µM, stronger effect = higher value
row,Structure (SMILES),inhibition of aptamer binding
1,Cc1ccc(Nc2nc(N)nc(CN3CCN(Cc4ccccc4)CC3)n2)cc1Cl,1%
2,Cc1ccccc1C(=O)N1CCC(C(=O)Nc2ccc(S(=O)(=O)N(C)C(C)C)cc2)CC1,0%
3,CCOc1cc(NC(=S)NCc2ccco2)c(OCC)cc1NC(=O)c1ccco1,0%
4,Fc1ccccc1Cc1ccc(Cl)nn1,0%
5,CC1c2nc3ccccc3n2C(CC(=O)NCCCN2CCOCC2)C(=O)N1Cc1ccccc1 (stereo not given),0%
6,CCC1Oc2ccccc2N(CC(=O)NCCCN2CCN(CC)CC2)C1=O (stereo not given),0%
7,CCOc1ccc(S(=O)(=O)Nc2cccc(C(=O)NCC3(N4CCCCC4)CCCCC3)c2)cc1,0%
8,CCOC(=O)N1CCN(C(=O)c2ccc(CN(c3ccc(C)c(C)c3)S(C)(=O)=O)cc2)CC1,3%
9,Cc1ccc(CNC(=O)c2cc(-c3ccccc3C)n(CC3CC(c4cccc([N+](=O)[O-])c4)=NO3)n2)cc1 (stereo not given),0%
10,C=CC[C@@H](CC(=O)N[C@@H](CO)Cc1ccccc1)C(=O)NCCOC(=O)[C@@H](CC=C)CC(=O)OC(C)(C)C,94% (active)
11,COc1cccc(OC)c1C(=O)Nc1ccc2c(c1)n(C)c(=O)n2C,1%
12,CC(C)CN(C(=O)c1ccc2c(c1)OCO2)C1CCS(=O)(=O)C1 (stereo not given),2%
13,O=C(CSCc1ccc([N+](=O)[O-])cc1)NCCSCc1ccccc1,0%
14,COc1ccc(Nc2nc(=O)[nH]nc2C)cc1,4%
15,c1ccc(Cc2cc[n+](Cc3ccccc3)cc2)cc1,0%
16,O=C(NCC12CC3CC(C1)CC(CNC(=O)N1CCCC1)(C3)C2)N1CCCC1,54% (active)
17,CN(CCC#N)c1ncnc2scc(-c3ccccc3)c12,3%
18,CCOCCCNC(=O)c1ccc(CS(=O)(=O)c2cccc(C(F)(F)F)c2)o1,48% (active)
19,CCCCN(C(=O)c1ccc(C)o1)c1c(N)n(CCCC)c(=O)[nH]c1=O,0%
20,Cc1ccc(-n2ncc3c2CC(C)(C)CC3NC(=O)Cc2c(C)noc2C)cc1 (stereo not given),3%
21,O=S(=O)(Nc1cccc(-c2ccc(N3CCOCC3)nn2)c1)c1ccc(Cl)c(Cl)c1,0%
22,COc1ccc2oc(C(=O)N(CC(C)C)C3CCS(=O)(=O)C3)c(C)c2c1 (stereo not given),0%
23,O=C(CCNC(=O)c1ccccc1)NN=Cc1ccc(Br)o1,58% (active)
24,O=C(OCc1nnc(-c2ccccc2)o1)c1cc(=O)[nH]c2ccccc12,3%

row,Structure (SMILES),inhibition of aptamer binding
1,Brc1ccc(-c2nnc(-c3ccccc3)o2)o1,5%
2,Cc1cccc(Nc2ccccc2C(=O)NCc2ccco2)c1C,0%
3,O=C(c1ccccc1)c1ccc(C(=O)N2CCN(c3ccccc3)CC2)cc1,1%
4,O=C(N/N=C/c1cccc(Br)c1)c1ccc(N2CCCC2=O)cc1,0%
5,COc1ccc(S(=O)(=O)N2CCOCC2)cc1C(=O)NC1CCCCC1,3%
6,Cc1cc(/C=C2/SC(=O)N(CC(=O)OC(C)C)C2=O)c(C)n1C,2%
7,CCCc1nc2ccccc2c(=O)n1NC(=O)c1c(O)c2ccccc2[nH]c1=O,92% (active)
8,S=c1nc2ccccc2c2nc(-c3cccnc3)[nH]n12,0%
9,CCC(C)(C(=O)NC1CCCCC1)N(C)C(=O)c1ccc2c(c1)OCO2 (stereo not given),47% (active)
10,O=C(OCC1O[C@@H](OC(=O)c2cc(O)c(O)c(O)c2)[C@@H](OC(=O)c2cc(O)c(O)c(O)c2)[C@@H](OC(=O)c2cc(O)c(O)c(O)c2)[C@@H]1OC(=O)c1cc(O)c(O)c(O)c1)c1cc(O)c(O)c(O)c1 (stereo not given in full),1%
11,Cc1nn(C)c(Cl)c1CN1CCC(n2nccc2NC(=O)C2CCCC2)CC1,4%
12,NC(=O)C1CCN(C(=O)c2ccc3c(=O)n(Cc4cccc(Br)c4)c(=S)[nH]c3c2)CC1,69% (active)
13,O=[N+]([O-])c1cccc2ncccc12,4%
14,NC(=O)CC(NC(=O)Cc1cccc2ccccc12)c1ccc(NCc2cc(F)ccc2F)c([N+](=O)[O-])c1 (stereo not given),1%
15,O=C(CCc1n[nH]c(=O)[nH]c1=O)N/N=C/c1ccc(Br)o1,0%
16,COc1ccc(CNC(=O)COc2ccccc2C(=O)c2cnn(-c3ccccc3)c2)cc1OC,1%
17,O=C1CSC(=O)N1CCOCCN1C(=O)CSC1=O,3%
18,C=CC1=C(C(=O)O)N2C(=O)[C@@H](NC(=O)/C(=N\OCC(=O)O)c3csc(N)n3)[C@H]2SC1,66% (active)
19,Cc1c(NC(=O)C(C)Oc2cccc(Cl)c2)c(=O)n(-c2ccccc2)n1C (stereo not given),0%
20,CCOC(=O)c1cc2c(n(-c3ccc(C)cc3)c1=O)CCCC2=O,0%
21,C/C(=N\OCC(=O)O)c1ccc(Cl)cc1,58% (active)
22,N#Cc1c(-c2ccccc2)nc(SCc2ccc([N+](=O)[O-])cc2)[nH]c1=O,5%
23,Cc1cc(C)cc(N(CC(=O)N2CC=C(c3ccccc3)CC2)S(=O)(=O)c2c(C)noc2C)c1,0%
24,Cc1ccc(-c2nn(-c3ccccc3)cc2/C=C2\SC(=S)N(CCCCCC(=O)O)C2=O)o1,48% (active)

row,Structure (SMILES),inhibition of aptamer binding
1,Cc1ccccc1-n1cc(CNC(=O)CC2C(=O)NCCN2C/C=C/c2ccccc2)cn1 (stereo not given),0%
2,O=C(Nc1ccc(N2CCOCC2)cc1)c1cccc(S(=O)(=O)N2CCOCC2)c1,2%
3,CC1O[C@H](OC2C(COC3OC(CO)C(O)[C@H](O)C3O)OC(OC3CC[C@]4(C)C(CC[C@@]5(C)[C@@H]4C=C[C@]46OC[C@@]7(CCC(C)(C)C[C@H]74)C(O)C[C@@]56C)C3(C)C)C(O)C2O)C(O)C(O)C1O (stereo not given in full),0%
4,COc1ccc(S(=O)(=O)NCC(c2ccc(C)cc2)N2CCN(C)CC2)cc1OC (stereo not given),0%
5,CC(CC(=O)Nc1ccccc1)n1ccnc1 (stereo not given),1%
6,COc1cc(C(=O)OCC(=O)N(CC(C)C)C2CCS(=O)(=O)C2)ccc1OCC(C)C (stereo not given),100% (active)
7,C=C(C)C(=O)Nc1cccc(C2=NOC3(C2)C[C@H](C(N)=O)N(C(=O)C(c2ccccc2)c2ccccc2)C3)c1 (stereo not given in full),91% (active)
8,COc1ccccc1NC(=O)C1CCN(C(=O)c2ccc(C(C)(C)C)cc2)CC1,0%
9,Cn1c(=O)[nH]c(=O)c2c1nc(N1CCN(CCO)CC1)n2CCSc1nc2ccccc2s1,0%
10,CCOC(=O)N1CCC(NC(=O)C(C)n2c3ccccc3c3cnn(C)c(=O)c32)CC1 (stereo not given),4%
11,COCCn1c(N)c(NCc2ccccc2)c(=O)[nH]c1=O,47% (active)
12,CC(NC(=O)c1ccc(N2CCNCC2)c([N+](=O)[O-])c1)C12CC3CC(CC(C3)C1)C2 (stereo not given),0%
13,Cc1cc2cc(CNC(=O)c3cccs3)ccc2[nH]1,44% (active)
14,Cc1ccc(NC(=O)COc2ccc(/C=C3/NC(=O)NC3=O)cc2)cc1,0%
15,CN(C)CC(C)(C)CNC(=O)c1cc(Br)cc(Br)c1O,6%
16,COc1ccc(NC(=O)COc2ccc(C(=O)OCC(=O)N(C)C3CCS(=O)(=O)C3)cc2OC)cc1 (stereo not given),3%
17,C/C(=N\Nc1nc(Nc2ccccc2)nc(N2CCOCC2)n1)c1cccs1,0%
18,O=C(N1CCCC1)C12CC3CC(C1)CC(C(=O)N1CCCC1)(C3)C2,3%
19,CCCCn1c(N)c(N(CCC(C)C)C(=O)c2ccc([N+](=O)[O-])o2)c(=O)[nH]c1=O,55% (active)
20,O=C(CNC(=O)c1n[nH]c2ccccc12)Nc1cc(Cl)ccc1Cl,0%
21,CC(=O)c1ccc(N2CCN(C(=O)CCc3ccccc3)CC2)cc1,0%
22,Cc1noc(C)c1COc1ccccc1C(=O)N(C)CC(=O)Nc1cccc(F)c1,1%
23,O=C(c1cccc(S(=O)(=O)N2CCCC2)c1)N(Cc1ccco1)C1CCS(=O)(=O)C1 (stereo not given),4%
24,Cc1nn(CC(=O)NCc2ccccn2)c(C)c1[N+](=O)[O-],1%

row,Structure (SMILES),inhibition of aptamer binding
1,COc1ccccc1N(C)S(=O)(=O)c1ccc(Cl)c(C(=O)Nc2ccncc2)c1,0%
2,O=C(Nc1ccccc1)Nc1ccc(C(F)(F)F)cn1,0%
3,Cc1ccc(NN=Nc2nc3c([nH]2)c(=O)n(C)c(=O)n3C)cc1,0%
4,COc1ccc(CNc2nc(NCc3ccc(OC)cc3)c3ncn(C4CCCC4)c3n2)cc1,0%
5,CCC(C)(C(=O)NC1CCCC1)N(C(=O)CNC(C)=O)c1ccc(C)cc1 (stereo not given),3%
6,C=CCOc1ccc(/C=C2\SC(=S)N(CCC(=O)O)C2=O)cc1,0%
7,Cc1ccc(C(CNC(=O)Nc2ccccc2)N2CCN(C)CC2)cc1 (stereo not given),0%
8,O=[N+]([O-])c1ccccc1S(=O)(=O)Nc1cccc2cccnc12,46% (active)
9,CC(=O)N1CCc2cc(Br)cc(S(=O)(=O)CCC(=O)Nc3c(C)n(C)n(-c4ccccc4)c3=O)c21,0%
10,COC(=O)c1ccc(C)c(NC(=O)Cn2c(C)csc2=O)c1,0%
11,Cc1ccc(C)c(NC(=O)C2CC(=O)N(C(C)C)C2)c1 (stereo not given),2%
12,CN(CC(=O)Nc1ccc(C(N)=O)cc1)S(=O)(=O)c1ccc2c(c1)OCCO2,0%
13,O=C(COC(=O)c1ccc(F)cc1F)Nc1ncccn1,60% (active)
14,COc1ccc(Cl)cc1NC(=O)COC(=O)c1ccc(Br)o1,0%
15,Cc1cccc(NC(=S)NCc2ccc3[nH]c4c(c3c2)CCCC4)c1,0%
16,O=C(O)/C(=C/c1cccnc1)NC(=O)c1ccccc1,53% (active)
17,O=C(COC(=O)c1ccc(O)cc1O)c1ccc2c(c1)OCCO2,44% (active)
18,O=C(Cc1ccc(Br)cc1)NCCc1ccccc1,1%
19,Cc1cccc2nc(CNc3ccc(F)cc3)cn12,2%
20,CC1CCN(CC(O)COc2ccc(C(=O)c3ccccc3)cc2)CC1 (stereo not given),0%
21,CC1CCN(C(=S)NC2CC3CCC2C3)CC1 (stereo not given),67% (active)
22,CN1CCN(c2nc3c(c(=O)[nH]c(=O)n3C)n2Cc2cccc3ccccc23)CC1,0%
23,CCN1C(=O)[C@H]2[C@@H](c3ccc(-c4ccc(F)cc4)cc3)N[C@@](Cc3ccccc3)(C(=O)OC)[C@H]2C1=O,0%
